KCNQ2 block: inhibitors of rat KCNQ2 potassium channel | B-score at 10 µM | CHO-K1 KCNQ2, FluxOR thallium flux, 20 min; stronger effect = lower value | hit rate 1.1% among 310,000 | O88943 | AID 2156;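 active = fluorescence ratio B-score at most minus 3 library SDs, with starting brightness B-score within 2 library SDs, cut at about -5.5 in these data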
KCNQ2 enhance: KCNQ2 (rat) channel potentiation; B-score at 10 µM; CHO-K1 KCNQ2, FluxOR thallium flux fluorescence; stronger effect = higher value; O88943; hit rate 0.54% among 310,000; AID 2239;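 active = fluorescence ratio B-score at least 3 SD of library B-scores, with initial fluorescence B-score within 3 of them, cut at about 5.3 in these data; same plate scores as AID 2156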;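 also: B-score of peak minus minimum over baseline fluorescence ratio after K+ and Tl+ stimulus; positive B-score means potentiation of KCNQ2 with more thallium influx and brighter signal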
Kir21 conf inh: confirmation of mouse Kir2.1 potassium channel inhibitors | shares compounds with KCNQ2 enhance | Kir2.1-expressing cells, FluxOR thallium flux fluorescence; stronger effect = lower value | Tl flux remaining, % of negative control (stronger effect = lower value), % at 10 µM | hit rate 41% among 2,300;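 active = Primary-screen hit whose thallium flux fell at least 3 control SD below untreated wells in both duplicates, with normal baseline fluorescence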;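 also: 0% = blank wells without stimulus and 100% = stimulated no-compound controls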
Target sequence (P35561 whole entry, looked up): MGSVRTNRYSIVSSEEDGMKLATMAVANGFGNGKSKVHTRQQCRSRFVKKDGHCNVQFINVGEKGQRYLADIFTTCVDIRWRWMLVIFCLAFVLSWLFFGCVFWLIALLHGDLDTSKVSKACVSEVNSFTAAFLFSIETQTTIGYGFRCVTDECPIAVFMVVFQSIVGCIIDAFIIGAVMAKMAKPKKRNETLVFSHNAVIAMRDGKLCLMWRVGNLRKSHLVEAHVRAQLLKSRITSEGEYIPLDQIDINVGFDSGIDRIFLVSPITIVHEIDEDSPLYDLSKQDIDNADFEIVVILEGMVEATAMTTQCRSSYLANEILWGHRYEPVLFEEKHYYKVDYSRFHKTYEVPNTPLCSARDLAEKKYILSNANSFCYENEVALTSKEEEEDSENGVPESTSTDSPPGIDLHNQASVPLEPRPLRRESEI
HEK293 Tl flux: counter-screen for Kir2.1 inhibitors: effect in parental HEK293 cells. FluxOR thallium flux fluorescence; 0% = unstimulated blank wells. shares compounds with KCNQ2 enhance. FluxOR signal as % of negative control (100 = no effect), % at 10 µM. hit rate 19% among 2,300;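 active = dye signal at least 3 control SD above or below untreated wells in both duplicates, raw fluorescence within 3, either direction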;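 also: percent is based on the flux ratio of peak minus minimum fluorescence over baseline F0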
CHO-K1 ctr: parental CHO-K1 activity in KCNQ2 potentiator counter-screen; shares compounds with KCNQ2 enhance; parental CHO-K1 cells, FluxOR thallium flux fluorescence; zero = vehicle mean+3SD, 100% = vehicle-minus-blank window; activity increase over 3SD of controls, % at 10 µM; hit rate 43% among 1,200; AID 2282;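 active = signal rise of at least 3 SD above the untreated control mean, in both duplicate wells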;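 also: counter screen of KCNQ2 potentiator hits so any rise reflects channel-independent effects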
KCNQ1 pot spec: tests whether KCNQ2 potentiators also act on human KCNQ1; shares compounds with KCNQ2 enhance; CHO KCNQ1 stable, FluxOR thallium flux fluorescence; beyond 3SD, as % of vehicle-control signal; activation over 3SD threshold, % at 10 µM; hit rate 28% among 1,200; AID 2283;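 active = fluorescence ratio rise of at least 3 SD of vehicle wells above their mean, in both replicate wells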;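 also: 0% = vehicle mean plus 3 SD and 100% = vehicle minus unstimulated blank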
KCNQ2 pot confirm: rat KCNQ2 channel potentiator confirmation; potentiation, less the hit threshold, % at 10 µM; CHO-KCNQ2 cells, FluxOR thallium flux fluorescence; hit rate 68% among 1,200; AID 2287; shares compounds with KCNQ2 enhance;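 active = fluorescence ratio rising 3 SD or more over the vehicle control mean in both replicates, plus primary screen hit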;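 also: peak minus minimum thallium fluorescence divided by baseline after K/Tl stimulus; 0% = vehicle mean plus 3 SD and 100% = vehicle minus unstimulated blank difference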
Kir21 spec: selectivity of KCNQ2 potentiators: effect on mouse Kir2.1; hit rate 2% among 1,200; shares compounds with KCNQ2 enhance; AID 2345; HEK293 Kir2.1, FluxOR thallium flux fluorescence; activity over 3SD threshold, % at 10 µM;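 active = fluorescence ratio rise of at least 3 SD above the vehicle-control mean, seen in both replicates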;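 also: 0% = vehicle mean plus 3 SD and 100% = vehicle minus no-stimulus blank window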
KCNQ2 W236L MoA: rat KCNQ2 W236L mutant potentiation by KCNQ2 potentiators; shares compounds with KCNQ2 enhance; CHO KCNQ2-W236L, automated patch clamp current; current increase over 3SD of negative controls (%), stronger effect = higher value, % at 25 µM; hit rate 10% among 940; AID 2558;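 active = current increase at least 3 SD of the untreated controls above them in both duplicate recordings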
* hit, by the source's call; i = inactive; / = no result given. Sampled rows, rich in hits. Any-hit rate of the full collection: about 1.6%.

SMILES	KCNQ2 block	KCNQ2 enhance	Kir21 conf inh	HEK293 Tl flux	others
Cc1ccc(C)c(/C=C/C(=O)c2ccccc(=O)c2O)c1	i	18.3*	i	144.0%*	CHO-K1 ctr=33.1*;KCNQ1 pot spec=36.3*;KCNQ2 pot confirm=-4.2;Kir21 spec=-39.7;KCNQ2 W236L MoA=i
Cc1cc(F)ccc1NC(=O)C1CSC2(C)CCC(=O)N12 (centres undefined)	i	/	/	/
O=C(Nc1cccc2ccccc12)N1N=CCC1c1ccccc1 (centres undefined)	i	/	/	/
Nc1n[nH]c(N)c1N=Nc1ccc2c(c1)OCO2	i	/	/	/
O=C(Cc1ccc(Cl)cc1)NNc1c(F)c(F)cc(F)c1F	i	0.53	/	/
O=Nc1c(O)n(Cc2ccc(Cl)cc2)c2ccccc12	i	/	/	/
CCCCn1c(N)c(N(CCOC)C(=O)COc2ccc(OCC)cc2)c(=O)[nH]c1=O	i	0.94	/	/
O=C(Nc1nc(-c2ccc(-c3ccccc3)cc2)cs1)c1cc([N+](=O)[O-])ccc1N1CCOCC1	i	0.52	/	/
O=C(O)c1nn(CC(=O)N(C2CCCCC2)C2CCCCC2)c(=O)c2ccccc12	i	0.42	/	/
CC1Cc2ccccc2N1C(=S)NC(=O)C1(C)CC1(Cl)Cl (centres undefined)	i	7.2*	i	272.0%*	CHO-K1 ctr=-4.6;KCNQ1 pot spec=-9.2;KCNQ2 pot confirm=26.2*;Kir21 spec=-14.4;KCNQ2 W236L MoA=i
O=C1NC(=S)S/C1=C\c1ccc2ccccc2c1	i	11*	i	i	CHO-K1 ctr=54.7*;KCNQ1 pot spec=-12.5;KCNQ2 pot confirm=41.8*;Kir21 spec=-37.8;KCNQ2 W236L MoA=i
Cc1ccc(CNC(=O)C2CCN(S(=O)(=O)c3ccc4c(c3)CC(C)N4C(=O)C3CCC3)CC2)o1 (centres undefined)	i	6.58*	i	i	CHO-K1 ctr=-11.2;KCNQ1 pot spec=-13.0;KCNQ2 pot confirm=-10.1;Kir21 spec=-36.9
Cc1ccc(C(C)C)c(OCCNCc2ccccc2)c1	i	1.12	16.5%*	i
CN(C)CCOCCOc1ccc(Cl)cc1C(C)(C)C	i	/	34.0%*	i
CCn1c(SC(C)C(=O)O)nc2sc3c(c2c1=O)CCC3 (centres undefined)	i	8.7*	i	205.0%*	CHO-K1 ctr=5.3*;KCNQ1 pot spec=-18.2;KCNQ2 pot confirm=0.7*;Kir21 spec=-33.9;KCNQ2 W236L MoA=i
CCOC(=O)c1c(-c2ccccc2)oc2ccc(O)c(CN(C)C)c12	i	1.41	i	i
CCC(CO)N=CC1=C(O)CC(c2ccccc2)CC1=O (centres undefined)	i	1.08	/	/
O=C(OCc1ccc(C(=O)c2ccccc2)cc1)c1cccc(-c2nnc(-c3ccccc3)o2)c1	i	/	/	/
O=C(Nn1cc(C(=O)Nc2ccccc2F)c2ccccc2c1=O)c1cnccn1	i	/	/	/
Cc1ccc(C(=O)OCC(=O)c2c[nH]c3ccccc23)cc1NC(=O)c1ccco1	i	0.21	/	/
CN1CCc2c(n(CC(O)CN(CCO)CCO)c3ccccc23)C1=O (centres undefined)	i	0.46	/	/
Cc1nc(/C(=N/O)C(N)=O)cs1	i	/	/	/
CN(Cc1ccon1)C(=O)C1CCC(=O)N(CCc2ccc(Cl)cc2)C1 (centres undefined)	i	2.01	/	/
O=C(O)c1cc(NN=C2c3ccccc3-c3ccccc32)ccc1Cl	i	9.15*	i	i	CHO-K1 ctr=51.1*;KCNQ1 pot spec=-14.5;KCNQ2 pot confirm=51.2*;Kir21 spec=-44.3;KCNQ2 W236L MoA=21.9%*
CCOC(=O)C(C(=O)OCC)C(C(=O)OCC)N1CCOCC1 (centres undefined)	i	14.6*	/	/	CHO-K1 ctr=-7.1;KCNQ1 pot spec=23.9*;KCNQ2 pot confirm=35.0*;Kir21 spec=-56.0;KCNQ2 W236L MoA=i
SMILES	KCNQ2 block	KCNQ2 enhance	Kir21 conf inh	HEK293 Tl flux	others
CC1=C(C(=O)NCc2ccco2)C2(CCC(C)CC2)OC1=O (centres undefined)	i	0.4	/	/
COC(=O)c1cn(NC(=O)c2cc([N+](=O)[O-])ccc2F)c(=O)c2ccccc12	i	/	/	/
CC(=O)C1=C(C)NC(SCC(=O)c2ccc(Cl)cc2Cl)=C(C#N)C1c1ccco1 (centres undefined)	i	1.42	/	/
Cc1ccc2cc(C(c3nnnn3C3CCCC3)N(Cc3ccccc3)Cc3ccco3)c(=O)[nH]c2c1 (centres undefined)	i	/	/	/
N#C/C(=C\c1ccc(-c2cccc([N+](=O)[O-])c2)o1)C(=O)Nc1nc(-c2cccs2)cs1	i	6.77*	i	i	CHO-K1 ctr=16.7*;KCNQ1 pot spec=-20.0;KCNQ2 pot confirm=-17.5;Kir21 spec=-38.2
Cc1cc(C)nc(SC2CCCCC2NS(=O)(=O)c2ccccc2)n1 (centres undefined)	i	0.33	/	/
CC(=O)Nc1sc2c(c1C(c1ccccc1Cl)N1CCN(CCO)CC1)CCCC2 (centres undefined)	i	5.29*	/	/	CHO-K1 ctr=-35.7;KCNQ1 pot spec=-18.3;KCNQ2 pot confirm=37.7*;Kir21 spec=-62.2;KCNQ2 W236L MoA=i
Cc1ccccc1C(=O)NCC(=O)OC(C)C(=O)Nc1cccc(S(=O)(=O)N2CCOCC2)c1 (centres undefined)	i	/	/	/
CNC(=O)c1sccc1SCc1c(Cl)cccc1Cl	i	/	46.0%*	i
CC1CCCN(CCOCCOc2ccc(Br)cc2Cl)C1 (centres undefined)	i	/	/	/
Cc1cc(NC(=O)COC(=O)c2ccco2)no1	i	0.44	/	/
CCOC(=O)/C(C#N)=C\c1cc(OC)c(OC)cc1[N+](=O)[O-]	i	0.11	/	/
CC(Sc1nnc(-c2cccs2)n1N)C(=O)NCC1CCCO1 (centres undefined)	i	2.09	/	/
Cc1cccc(/N=C/c2nc(-c3ccccc3Br)oc2O)n1	i	/	/	/
O=C(Sc1ccc(Cl)cc1)c1ccccn1	i	/	/	/
CCc1ccccc1NNC(=O)c1snnc1C	i	/	/	/
CCOc1ccccc1NC(=O)CN(C)S(=O)(=O)c1ccc2[nH]c(=O)oc2c1	i	/	/	/
CC1=NN(C(=O)c2nn(C)cc2Br)C(O)(C(F)(F)F)C1 (centres undefined)	i	/	/	/
CCN(CC)CCCNC(=O)c1oc2ccc(S(=O)(=O)N3CC(C)CC(C)C3)cc2c1C (centres undefined)	i	/	/	/
CCNS(=O)(=O)c1ccc2c(c1)NCC2	i	2.07	/	/
Cc1ccc(C)c(OCCCNCc2ccccc2)c1	i	/	23.5%*	i
CC(O)CNCCCOc1cccc(Oc2ccccc2)c1 (centres undefined)	i	2.39	14.5%*	i
COC(=O)c1ccc(C(=O)N2CCCC(N3CCN(c4ccc(F)cc4)CC3)C2)nc1 (centres undefined)	i	/	/	/
CC(C)(C)C(=O)COC(=O)C1=NN(c2ccccc2)C(=O)CC1	i	0.63	/	/
O=C(CNC(=O)c1ccccc1F)N/N=C/c1cccnc1	i	/	/	/
Cc1cc(C)c(S(=O)(=O)N2CCCC(C(=O)NCc3cccnc3)C2)c(C)c1 (centres undefined)	i	/	/	/
Cc1ccc(C2C3=C(NCCN=C3c3ccccc3)C(=O)N2c2ccccc2)cc1 (centres undefined)	i	/	i	i
Cc1cc(OCCOCCNCc2ccccc2)ccc1C(C)C	i	2.23	21.5%*	i

Screens (PubChem BioAssay)
